Compound activity (PubChem BioAssay)
D1 antag – Antagonist of Human D 1 Dopamine Receptor: qHTS | actives 3.2% (n = 360,000) | HEK293 TREx D1 cells, calcium flux, dopamine EC80; active compounds read low | activity change, negative = inhibition, % at 10 µM | D(1A) dopamine receptor (Homo sapiens), P21728; in the data active = activity change below about -30%
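HEK293 T-REx cells expressing inducible, force-coupled D1 receptor; no-wash Ca dye, 30–90 min RT. Cmpd → 180 s read at 1 Hz → EC80 DA → 180 s read.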
TRHR PAM – qHTS for Small Molecule Agonists and Allosteric Enhancers of Human TRH Receptor: Primary Screen for Enhancers | Thyrotropin-releasing hormone receptor (Homo sapiens), P34981 | TRHR cells, fluo-8 calcium fluorescence, EC20 TRH enhancement | enhancement, % at 2 µM | actives 0.66% (n = 360,000) | AID 493056, 2011; in the data active = enhancement above about 30%
Target sequence (P34981 whole entry, looked up): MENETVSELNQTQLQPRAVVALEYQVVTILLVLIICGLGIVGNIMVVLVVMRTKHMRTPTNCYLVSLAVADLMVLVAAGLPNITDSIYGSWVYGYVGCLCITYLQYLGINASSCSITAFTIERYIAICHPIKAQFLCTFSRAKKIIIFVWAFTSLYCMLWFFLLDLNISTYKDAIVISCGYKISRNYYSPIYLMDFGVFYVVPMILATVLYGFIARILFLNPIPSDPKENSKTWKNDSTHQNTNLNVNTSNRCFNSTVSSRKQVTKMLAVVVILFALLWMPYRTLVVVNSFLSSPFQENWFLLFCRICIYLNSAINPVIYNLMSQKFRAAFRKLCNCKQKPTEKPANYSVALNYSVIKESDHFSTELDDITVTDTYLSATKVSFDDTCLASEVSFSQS
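TRHR-expressing cells loaded with fluo-8 calcium dye were read kinetically (ex 480/em 530) during compound addition, then stimulated with an EC20 of TRH (10 nM final). Enhancement of the Gq-mediated intracellular calcium response was scored.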
D1 potentiator – Potentiators of Human D1 Dopamine Receptor: qHTS; D(1A) dopamine receptor (Homo sapiens), P21728; HEK293 TREx D1 cells, calcium flux, dopamine EC20 potentiation; potentiation, % at 10 µM; actives 0.036% (n = 360,000); AID 504651, 2011; in the data active = potentiation above about 30%
D1 agonist – Allosteric Agonists of the Human D1 Dopamine Receptor: qHTS. HEK293 T-REx D1 cells, calcium flux, agonist mode. actives 1% (n = 360,000). activation, % at 2 µM. AID 504660, 2011. D(1A) dopamine receptor (Homo sapiens), P21728
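Agonism was scored from calcium flux recorded over 180 s (1 read/s) after pintool compound addition, following a 10-cycle baseline. Cells were inducible force-coupled HEK293 TREx D1, plated overnight at 30 C and loaded with no-wash calcium dye.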
TRHR ag – qHTS for Small Molecule Agonists and Allosteric Enhancers of Human TRH Receptor: Primary Screen for Agonists. AID 493084, 2011. TRHR cells, calcium flux fluo-8, FDSS agonist mode. actives 0.18% (n = 360,000). activation, % at 2 µM
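Read-out: compound-evoked intracellular calcium rise in TRHR cells, fluo-8 dye, kinetic FDSS fluorescence at 1 s/cycle following a 10-cycle baseline. Cells cultured overnight before dye loading (30 min–1.5 h, RT).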
Numbers stand for hits; - = inactive; . = no result shown; ! = not confirmed by another sample. Sampled rows, rich in hits. Any-hit rate of the full collection: about 4.7%. Cut-off read from the data, not from the text of the source, unless noted: active = activation above about 30%; inactive = the rest.

SMILES	D1 antag	TRHR PAM	D1 potentiator	D1 agonist	TRHR ag
COc1cc(/C=N/N=C2\CC3CCC2(C)C3(C)C)ccc1O (stereo unspecified)	-59.9	-	-	-	-
CCN(CC)S(=O)(=O)c1cc(NC(=O)c2ccc(Br)s2)ccc1C	-32.7	-	-	-	-
C=C(C)c1cccc(C(C)(C)NC(=O)N2CCC(C)CC2)c1	-43	-	-	-	-
CCOC(=O)Cn1c(=O)n(CC2CCCO2)c2nc(-c3ccc(C(C)C)cc3)nc(C(N)=O)c21 (stereo unspecified)	-	-	-	-	-
COc1cc(OC)c(NC(=O)c2noc3c2CSc2ccccc2-3)cc1Cl	-	-	-	-	-
CC(C)CCOP(=O)(c1ccc(N(C)C)cc1)C(Nc1ccccc1)c1ccc(N(C)C)cc1 (stereo unspecified)	-	-	-	-	-
O=C(CCC(=O)N1CCOc2ccccc21)NCCCN1CCN(Cc2ccccc2)CC1	-38	-	-	-	-
O=C(O)c1cc2nc3c(c(C(F)(F)F)n2n1)CCCC3	-	-	-	-	-
CCOC(=O)c1cnc2c(C#N)cnn2c1N	-	36.3	-	-	-
O=c1[nH]c(N2CCN(c3ccccc3)CC2)nc2c1CCC2	-	-	-	-	-
Fc1ccc(NC(=S)N2N=CCC2c2ccccc2)cc1 (stereo unspecified)	-	-	-	77	-
COc1ccc(C(=O)N2CCCC(Nc3ccc(F)c(F)c3)C2)c(OC)n1 (stereo unspecified)	-35	-	-	-	-
Cc1nc2ccccc2n1CCOc1ccc([N+](=O)[O-])cc1	-40	-	-	-	-
COc1cccc(CNC(=O)c2sc3nc4n(c(=O)c3c2C)CCC4)c1	-	-	-	-	-
S=c1[nH]nc(-c2n[nH]c3c2CCC3)n1/N=C/C=C/c1ccco1	-	39.2	-	-	-
CC(C)(C)c1ccc(C(=O)NCC(=O)OC(C(=O)Nc2cc(C(F)(F)F)ccc2Cl)c2ccccc2)cc1 (stereo unspecified)	-	-	-	-	-
CCN(c1cccc(C)c1)S(=O)(=O)c1ccc(-c2cc(C)no2)s1	-	-	-	-	-
COc1cccc(C2=CC(=O)C[C@H](c3ccc(Cl)cc3)C2)c1OC	-	-	-	-	-
Cc1cccc2sc(N(CCCN(C)C)C(=O)CCc3ccccc3)nc12	-	-	-	-	-
CC1CCN(S(=O)(=O)c2cn(C)c(=O)n(C)c2=O)CC1	-61	-	-	-	-
Cc1ccc(C)c(C(=O)COC(=O)c2ccccc2N2C(=O)C3C4CCC(C4)C3C2=O)c1 (stereo unspecified)	-42.2	-	-	-	-
CCOc1ccc2oc(=O)cc(CN3CCN(C(=O)c4ccc(Cl)cc4)CC3)c2c1	-	-	-	-	-
CC(C(=O)Nc1cc(Cl)cc(Cl)c1)N1CCCC1 (stereo unspecified)	-	-	-	33	-
Cc1cc(-c2ccc(C)c(S(=O)(=O)NCCc3ccco3)c2)on1	-33.5	-	-	-	-
CCC(=O)OCCNc1cc(SCCC(=O)OC)c2nonc2c1[N+](=O)[O-]	-	-	-	-	-
SMILES	D1 antag	TRHR PAM	D1 potentiator	D1 agonist	TRHR ag
Cc1ncc(CO)c(CNc2ccc(Oc3ccccc3)cc2)c1O	-37	-	-	-	-
CCc1ccc(CN2CCC(C(=O)Nc3ccc(Oc4ccccc4)nc3)CC2)o1	-	-	-	37	-
Cc1ccc(Cl)cc1NC(=O)CSc1ccc(C(=O)O)cn1	-	-	-	-	-
Cc1cccc(NC(=O)C2(c3ccccc3)CC2(Cl)Cl)c1 (stereo unspecified)	-63.8	-	-	-	-
CCOC(=O)Cc1csc(NC(=O)NC2(C(F)(F)F)Oc3cc(Cl)c(Cl)cc3O2)n1	-	-	-	35	-
COc1cccc(CC(NC(C)=O)C(=O)NC2CCN(S(=O)(=O)c3ccc(NC(C)=O)cc3)CC2)c1 (stereo unspecified)	-	-	-	-	-
CCN(Cc1ccccc1)c1ccc(/C=C(\C#N)c2ccccn2)cc1	-	-	-	31	-
O=C(c1cc(COc2c(F)cccc2F)on1)N1CCC(c2ccncc2)CC1	-	-	-	-	-
CCN(CC)CCCNC(=S)N1CCN(c2nc(-c3ccc(F)cc3)cs2)CC1	-45.7	-	-	43.3	-
CCC(=O)c1ccc(N2CCN(C(=O)c3ccccc3F)CC2)c(F)c1	-	-	-	38	-
Cc1ccc(S(=O)(=O)N(C)C)cc1NC(=S)NC(C)CCC(C)C (stereo unspecified)	-58.9	-	-	-	-
Cc1cc(NS(=O)(=O)c2ccc(NS(=O)(=O)c3ccc(Br)cc3)cc2)no1	-	33.4	-	-	-
Cc1cc(-n2c(SCC(=O)Nc3ccc(Br)cc3)nc3n[nH]c(C)c3c2=N)ccc1Cl	-	-	-	-	-
CC(C)OC(=O)CN1C(=O)S/C(=C/c2ccc(N3CCCCC3)o2)C1=O	-	-	-	60.9	-
CC(C)N(C(=O)CSc1ccc(S(=O)(=O)N2CCCCC2)cn1)c1ccccc1	-37	-	-	-	-
COc1ccc([C@H]2CC(=O)C=C(C#CC(C)(C)C)C2)cc1	-	-	-	-	-
Cc1ccc(-n2ncc3c(NCCCN4CCOCC4)ncnc32)cc1Cl	-	-	-	-	-
CNC(=O)c1sc(-c2cccs2)nc1C	-	-	-	-	-
CCC1CCCCN1C(=O)c1ccc2c(c1)N(Cc1cccc(Cl)c1)C(=O)c1ccccc1S2(=O)=O (stereo unspecified)	-	-	-	-	-
Cc1ccc(CNC(=O)CSCc2ccc(F)cc2)cc1	-36!	-	-	-	-
C/C(=N\NC(=O)CSc1nc2ccccc2o1)c1cccc(O)c1	-35	-	-	-	-
CC(=O)c1cccc(NC(=O)c2ccc3nc(Cc4ccccc4)oc3c2)c1	-	-	-	-	-
CCOC(=O)N[C@H](Cc1c[nH]c2ccccc12)C(=O)Nc1cccc(Cl)c1	-41	-	-	-	-
Cc1ccc(C(=O)NC(=S)NNC(=O)c2ccccc2)cc1	-42	-	-	200	31
CC1CCN(CCCCOc2ccccc2-c2ccccc2)CC1	-59	-	-	-	-
SMILES	D1 antag	TRHR PAM	D1 potentiator	D1 agonist	TRHR ag
CC1(C)CC(O)C(C)(C)N1O (stereo unspecified)	-	-	-	37	-
O=C(COc1ccccc1)NNC(=S)NC(=O)c1ccccc1	-	-	-	-	-
Cc1ccc(NC(=O)c2cc(S(=O)(=O)N3CCc4ccccc43)ccc2F)cc1Cl	-	-	-	-	-
CCOC(=O)c1c(S(=O)(=O)N2CCCC(C(=O)NCc3ccccc3OC)C2)c(C)n(C)c1C (stereo unspecified)	-	-	-	-	-
Fc1cccc(Nc2c3c(nc4ccccc24)CCC3)c1	-53	-	-	-	-
CCOC(=O)N1CCc2c(sc3c2c(=O)n(CCc2ccccc2)c(=O)n3CC(=O)Nc2ccccc2C)C1	-	-	-	-	-
COCCCNC(=O)c1[nH]c2ccccc2c1Sc1ccc(C)cc1	-	-	-	-	-
CN(C)c1ccc(C(CNS(=O)(=O)c2ccc(F)cc2)N2CCCC2)cc1 (stereo unspecified)	-	-	-	59	-
Clc1ccc(CSc2nnc(-c3ccncc3)s2)cc1	-	-	-	-	-
